From the supplement of paper PMC11732987, “Enantioselective OTUD7B fragment discovery through chemoproteomics screening and high-throughput optimisation” (Communications Chemistry, 2025)

Key:
Assay in all cases: log2 ratio of Biotin-Ahx-Ub-VS probe labelling (fragment/DMSO); higher = less target engagement (more negative = stronger competition), active = hit call of the paper (q ≤ 0.05, log2 ratio ≤ -1)
Details in all cases: compound concentration: 200 uM; treatment time: 3 h
USP34 = USP34 (UniProt Q70CQ2)
Summary of the method: (§1)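 HEK293T lysate (495 µg per sample, in Tris/CHAPS/IGEPAL buffer with protease inhibitors) was exposed in triplicate for 3 h to fragment at 200 µM or to vehicle, then to Biotin-Ahx-Ub-VS at 0.5 µM final for 1 h. Labelled DUBs were enriched on NeutrAvidin, digested with LysC and trypsin, and analysed by diaPASEF LC-MS/MS. Spectronaut label-free quantities were normalised to the global median, and values are average log2 ratios of fragment over vehicle from an unpaired t-test. Only proteins with ≥2 unique peptides were used.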

USP36 = target: T1, USP36 (UniProt Q9P275)
T1 sequence (whole entry): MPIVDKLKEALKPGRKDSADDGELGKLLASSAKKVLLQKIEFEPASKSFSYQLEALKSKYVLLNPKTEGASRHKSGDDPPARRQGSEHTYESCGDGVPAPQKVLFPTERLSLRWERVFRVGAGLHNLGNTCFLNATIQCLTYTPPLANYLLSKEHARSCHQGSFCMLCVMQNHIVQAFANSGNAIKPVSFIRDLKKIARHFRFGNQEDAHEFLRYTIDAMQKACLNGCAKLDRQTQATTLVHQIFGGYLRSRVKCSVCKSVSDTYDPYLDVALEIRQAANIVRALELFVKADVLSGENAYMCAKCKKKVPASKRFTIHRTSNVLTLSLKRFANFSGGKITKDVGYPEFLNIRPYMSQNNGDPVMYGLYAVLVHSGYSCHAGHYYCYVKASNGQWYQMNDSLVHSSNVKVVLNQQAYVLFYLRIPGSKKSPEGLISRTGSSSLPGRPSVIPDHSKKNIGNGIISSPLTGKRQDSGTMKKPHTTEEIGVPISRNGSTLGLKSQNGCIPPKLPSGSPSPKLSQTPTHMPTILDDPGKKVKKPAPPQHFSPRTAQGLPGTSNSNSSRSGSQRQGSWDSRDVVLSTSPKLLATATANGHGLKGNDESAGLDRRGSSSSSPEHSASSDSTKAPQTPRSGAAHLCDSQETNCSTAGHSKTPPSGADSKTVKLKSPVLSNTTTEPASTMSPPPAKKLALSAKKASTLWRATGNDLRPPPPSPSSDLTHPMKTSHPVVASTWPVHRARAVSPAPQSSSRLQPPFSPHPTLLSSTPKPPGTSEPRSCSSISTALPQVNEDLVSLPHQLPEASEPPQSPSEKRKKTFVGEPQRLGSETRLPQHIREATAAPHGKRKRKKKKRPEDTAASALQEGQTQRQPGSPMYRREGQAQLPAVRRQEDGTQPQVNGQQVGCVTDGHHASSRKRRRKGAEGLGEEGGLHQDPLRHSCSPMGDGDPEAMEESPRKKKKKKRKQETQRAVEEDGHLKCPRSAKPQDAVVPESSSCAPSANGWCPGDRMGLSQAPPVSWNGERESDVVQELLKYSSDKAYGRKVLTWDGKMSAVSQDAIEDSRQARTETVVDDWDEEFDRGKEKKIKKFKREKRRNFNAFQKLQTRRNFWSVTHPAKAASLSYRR
Summary of the method: as §1

USP38 = target: T2, USP38 (UniProt Q8NB14)
T2 sequence (whole entry): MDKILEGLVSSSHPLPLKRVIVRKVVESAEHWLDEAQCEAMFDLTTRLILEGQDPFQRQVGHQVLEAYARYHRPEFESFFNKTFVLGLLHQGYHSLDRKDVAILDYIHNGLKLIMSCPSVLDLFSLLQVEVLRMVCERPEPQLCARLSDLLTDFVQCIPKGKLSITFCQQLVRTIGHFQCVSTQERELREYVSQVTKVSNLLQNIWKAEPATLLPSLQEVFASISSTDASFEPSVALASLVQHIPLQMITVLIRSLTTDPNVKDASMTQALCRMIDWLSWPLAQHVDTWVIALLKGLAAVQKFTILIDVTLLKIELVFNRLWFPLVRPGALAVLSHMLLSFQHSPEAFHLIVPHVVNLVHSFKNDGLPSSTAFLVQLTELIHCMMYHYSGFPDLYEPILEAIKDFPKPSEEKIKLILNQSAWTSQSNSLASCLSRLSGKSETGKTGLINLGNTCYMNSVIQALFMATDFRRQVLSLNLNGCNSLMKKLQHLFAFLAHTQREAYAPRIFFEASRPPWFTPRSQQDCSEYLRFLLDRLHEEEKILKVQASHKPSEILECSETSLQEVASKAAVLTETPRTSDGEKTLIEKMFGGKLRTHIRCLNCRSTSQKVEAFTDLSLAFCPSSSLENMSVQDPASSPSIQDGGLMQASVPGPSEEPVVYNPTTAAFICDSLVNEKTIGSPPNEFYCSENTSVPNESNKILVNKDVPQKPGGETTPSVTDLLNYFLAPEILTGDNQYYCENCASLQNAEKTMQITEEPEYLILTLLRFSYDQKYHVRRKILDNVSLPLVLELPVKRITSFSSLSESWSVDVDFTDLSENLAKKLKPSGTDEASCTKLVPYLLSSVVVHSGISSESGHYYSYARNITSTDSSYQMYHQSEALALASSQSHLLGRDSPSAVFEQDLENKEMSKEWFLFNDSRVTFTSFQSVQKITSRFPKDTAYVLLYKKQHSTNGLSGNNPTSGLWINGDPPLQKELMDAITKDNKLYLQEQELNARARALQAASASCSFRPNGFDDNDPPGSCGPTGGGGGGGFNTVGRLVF
Summary of the method: as §1

USP39 = target: T3, USP39 (UniProt Q53GS9)
T3 sequence (whole entry): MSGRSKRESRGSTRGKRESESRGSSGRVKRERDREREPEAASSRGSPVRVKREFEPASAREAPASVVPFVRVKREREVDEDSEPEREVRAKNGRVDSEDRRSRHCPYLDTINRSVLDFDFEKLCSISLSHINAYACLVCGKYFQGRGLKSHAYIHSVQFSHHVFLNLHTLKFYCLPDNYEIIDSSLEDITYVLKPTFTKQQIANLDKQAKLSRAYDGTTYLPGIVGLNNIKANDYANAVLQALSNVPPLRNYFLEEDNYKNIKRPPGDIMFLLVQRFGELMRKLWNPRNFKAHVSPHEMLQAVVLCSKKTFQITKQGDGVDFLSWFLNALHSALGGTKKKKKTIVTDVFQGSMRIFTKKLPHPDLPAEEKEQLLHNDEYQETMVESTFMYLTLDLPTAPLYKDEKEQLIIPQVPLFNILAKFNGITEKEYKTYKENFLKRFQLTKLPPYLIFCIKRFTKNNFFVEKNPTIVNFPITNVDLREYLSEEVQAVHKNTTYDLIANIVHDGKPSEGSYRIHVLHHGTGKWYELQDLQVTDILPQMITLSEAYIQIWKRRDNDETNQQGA
Summary of the method: as §1

USP4 = target: T4, USP4 (UniProt Q13107)
T4 sequence (whole entry): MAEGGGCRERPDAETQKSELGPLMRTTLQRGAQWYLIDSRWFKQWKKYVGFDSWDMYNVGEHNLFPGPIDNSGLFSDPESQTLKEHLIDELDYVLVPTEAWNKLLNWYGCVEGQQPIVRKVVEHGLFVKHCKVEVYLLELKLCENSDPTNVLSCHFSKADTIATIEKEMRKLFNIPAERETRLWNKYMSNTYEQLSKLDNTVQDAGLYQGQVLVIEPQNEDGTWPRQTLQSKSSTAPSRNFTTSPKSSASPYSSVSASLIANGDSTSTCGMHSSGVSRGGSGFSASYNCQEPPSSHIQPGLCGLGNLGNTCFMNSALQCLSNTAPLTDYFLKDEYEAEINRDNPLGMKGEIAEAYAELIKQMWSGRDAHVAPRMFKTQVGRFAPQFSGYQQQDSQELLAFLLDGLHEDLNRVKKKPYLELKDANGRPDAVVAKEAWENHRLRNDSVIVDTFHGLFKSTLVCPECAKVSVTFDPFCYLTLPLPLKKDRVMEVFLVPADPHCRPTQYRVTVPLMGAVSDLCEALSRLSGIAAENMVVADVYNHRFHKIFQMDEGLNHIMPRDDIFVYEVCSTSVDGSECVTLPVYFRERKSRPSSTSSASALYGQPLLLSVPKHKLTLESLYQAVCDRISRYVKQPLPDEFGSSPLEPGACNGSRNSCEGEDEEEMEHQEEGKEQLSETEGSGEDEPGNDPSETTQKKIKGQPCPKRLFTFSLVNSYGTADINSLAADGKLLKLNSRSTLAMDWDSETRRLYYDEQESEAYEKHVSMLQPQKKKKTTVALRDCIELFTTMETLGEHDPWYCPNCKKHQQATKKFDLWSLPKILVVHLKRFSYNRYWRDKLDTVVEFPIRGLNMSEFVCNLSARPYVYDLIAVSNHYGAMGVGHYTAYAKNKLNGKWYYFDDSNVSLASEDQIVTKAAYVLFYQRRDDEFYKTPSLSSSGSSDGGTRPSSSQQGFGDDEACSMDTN
Summary of the method: as §1

Measured: log2 ratio of Biotin-Ahx-Ub-VS probe labelling

Sequence of USP34 (Q70CQ2 whole entry, the tested form may be a part): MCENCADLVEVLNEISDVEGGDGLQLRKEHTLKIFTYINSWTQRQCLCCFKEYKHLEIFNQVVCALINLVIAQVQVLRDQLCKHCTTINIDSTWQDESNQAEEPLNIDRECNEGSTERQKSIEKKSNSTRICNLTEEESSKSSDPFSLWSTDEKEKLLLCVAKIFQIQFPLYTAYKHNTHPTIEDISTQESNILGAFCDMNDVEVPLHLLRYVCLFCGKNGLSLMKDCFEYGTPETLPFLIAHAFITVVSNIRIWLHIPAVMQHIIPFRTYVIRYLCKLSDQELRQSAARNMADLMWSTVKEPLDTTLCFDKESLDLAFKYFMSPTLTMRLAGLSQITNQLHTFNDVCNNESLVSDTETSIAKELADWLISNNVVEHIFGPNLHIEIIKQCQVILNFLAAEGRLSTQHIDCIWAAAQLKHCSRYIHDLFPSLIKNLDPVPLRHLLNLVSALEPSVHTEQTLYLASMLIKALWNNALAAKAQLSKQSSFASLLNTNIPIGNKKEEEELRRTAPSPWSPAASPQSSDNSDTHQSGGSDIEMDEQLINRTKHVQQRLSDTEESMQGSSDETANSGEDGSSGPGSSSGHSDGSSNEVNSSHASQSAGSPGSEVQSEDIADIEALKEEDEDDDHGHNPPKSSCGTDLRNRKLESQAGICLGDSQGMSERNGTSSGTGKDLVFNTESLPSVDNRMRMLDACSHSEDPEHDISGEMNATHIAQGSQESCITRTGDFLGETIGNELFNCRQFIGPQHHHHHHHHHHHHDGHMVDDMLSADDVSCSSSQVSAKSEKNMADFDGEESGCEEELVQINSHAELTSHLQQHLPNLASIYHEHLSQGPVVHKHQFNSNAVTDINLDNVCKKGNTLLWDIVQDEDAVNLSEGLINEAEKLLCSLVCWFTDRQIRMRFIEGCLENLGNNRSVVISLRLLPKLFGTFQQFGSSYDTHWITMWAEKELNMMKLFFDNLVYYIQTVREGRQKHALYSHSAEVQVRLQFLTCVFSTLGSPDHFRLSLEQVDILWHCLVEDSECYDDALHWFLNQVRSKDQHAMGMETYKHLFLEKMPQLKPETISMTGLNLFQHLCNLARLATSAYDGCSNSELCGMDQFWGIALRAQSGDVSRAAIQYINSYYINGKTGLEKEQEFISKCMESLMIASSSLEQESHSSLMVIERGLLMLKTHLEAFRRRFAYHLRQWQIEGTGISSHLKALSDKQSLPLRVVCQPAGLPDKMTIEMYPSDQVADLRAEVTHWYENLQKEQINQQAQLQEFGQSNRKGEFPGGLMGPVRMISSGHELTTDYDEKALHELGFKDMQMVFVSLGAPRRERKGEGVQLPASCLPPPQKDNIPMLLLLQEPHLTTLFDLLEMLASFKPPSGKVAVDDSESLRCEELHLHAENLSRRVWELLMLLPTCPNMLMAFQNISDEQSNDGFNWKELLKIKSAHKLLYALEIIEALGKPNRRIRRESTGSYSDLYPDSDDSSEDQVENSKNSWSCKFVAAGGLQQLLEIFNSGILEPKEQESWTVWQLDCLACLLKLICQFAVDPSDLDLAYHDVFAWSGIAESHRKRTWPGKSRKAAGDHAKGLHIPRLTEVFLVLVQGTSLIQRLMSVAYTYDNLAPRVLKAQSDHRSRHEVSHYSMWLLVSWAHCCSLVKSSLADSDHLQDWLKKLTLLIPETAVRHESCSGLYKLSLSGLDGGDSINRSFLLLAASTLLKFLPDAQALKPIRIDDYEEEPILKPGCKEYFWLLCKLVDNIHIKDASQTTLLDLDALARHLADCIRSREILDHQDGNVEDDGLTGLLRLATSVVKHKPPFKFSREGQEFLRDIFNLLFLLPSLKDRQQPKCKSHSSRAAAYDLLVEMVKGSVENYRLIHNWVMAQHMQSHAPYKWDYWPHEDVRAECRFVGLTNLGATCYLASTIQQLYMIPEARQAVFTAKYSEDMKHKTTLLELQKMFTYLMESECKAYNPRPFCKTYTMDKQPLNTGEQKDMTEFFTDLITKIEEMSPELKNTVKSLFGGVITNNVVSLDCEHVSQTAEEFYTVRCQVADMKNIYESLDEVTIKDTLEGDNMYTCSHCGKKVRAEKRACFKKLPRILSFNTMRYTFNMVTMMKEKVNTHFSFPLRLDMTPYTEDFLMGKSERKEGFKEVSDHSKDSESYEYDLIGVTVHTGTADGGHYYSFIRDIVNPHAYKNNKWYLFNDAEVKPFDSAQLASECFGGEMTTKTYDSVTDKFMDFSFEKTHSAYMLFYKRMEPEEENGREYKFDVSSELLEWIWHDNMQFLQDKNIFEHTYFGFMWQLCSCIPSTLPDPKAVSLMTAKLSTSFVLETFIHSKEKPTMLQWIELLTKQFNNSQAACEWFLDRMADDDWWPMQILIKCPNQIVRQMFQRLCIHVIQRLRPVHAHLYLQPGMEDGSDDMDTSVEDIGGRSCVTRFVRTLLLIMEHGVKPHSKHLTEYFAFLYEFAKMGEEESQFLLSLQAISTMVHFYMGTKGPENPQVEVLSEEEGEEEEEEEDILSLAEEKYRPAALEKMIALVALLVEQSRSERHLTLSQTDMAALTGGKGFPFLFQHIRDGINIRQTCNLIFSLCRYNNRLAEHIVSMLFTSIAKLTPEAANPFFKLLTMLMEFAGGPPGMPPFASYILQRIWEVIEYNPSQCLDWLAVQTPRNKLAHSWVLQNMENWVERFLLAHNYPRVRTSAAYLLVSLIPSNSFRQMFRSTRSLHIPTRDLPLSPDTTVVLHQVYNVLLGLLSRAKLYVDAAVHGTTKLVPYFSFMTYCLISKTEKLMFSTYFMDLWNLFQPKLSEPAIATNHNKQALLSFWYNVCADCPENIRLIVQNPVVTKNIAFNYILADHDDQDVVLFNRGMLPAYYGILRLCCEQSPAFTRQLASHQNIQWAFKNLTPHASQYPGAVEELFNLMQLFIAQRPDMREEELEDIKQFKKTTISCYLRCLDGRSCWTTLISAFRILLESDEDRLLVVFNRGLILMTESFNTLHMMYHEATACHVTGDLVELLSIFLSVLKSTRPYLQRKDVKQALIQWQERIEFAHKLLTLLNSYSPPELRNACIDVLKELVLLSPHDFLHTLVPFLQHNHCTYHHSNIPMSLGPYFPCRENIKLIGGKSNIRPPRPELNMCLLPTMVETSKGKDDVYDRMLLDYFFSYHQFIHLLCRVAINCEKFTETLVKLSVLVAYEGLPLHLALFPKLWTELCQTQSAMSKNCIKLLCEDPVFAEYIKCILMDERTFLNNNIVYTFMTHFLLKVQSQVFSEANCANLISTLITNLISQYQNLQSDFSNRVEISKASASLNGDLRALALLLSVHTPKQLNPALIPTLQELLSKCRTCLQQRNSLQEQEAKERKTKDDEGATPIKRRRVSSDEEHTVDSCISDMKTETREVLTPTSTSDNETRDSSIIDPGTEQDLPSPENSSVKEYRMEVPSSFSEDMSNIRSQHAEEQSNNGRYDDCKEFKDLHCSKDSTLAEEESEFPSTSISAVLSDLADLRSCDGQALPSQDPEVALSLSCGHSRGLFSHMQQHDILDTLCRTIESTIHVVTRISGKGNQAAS

Cc1cccc(NC(=O)[C@@H]2CCCN2C(=O)CCl)n1
inactive: USP34 0.0425 | USP36 -0.0946 | USP38 -0.0719 | USP39 0.179 | USP4 -0.0817
